From PubChem BioAssay (NCI)
The panel holds about 83,000 compounds, 20% with a hit somewhere; the sample as a whole holds those more often.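 Compound tested at a single concentration for 48 hours in 96-well plates; a percent growth value below 10 was scored as active.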 Active and inactive are the calls of the source.

Experiments:
Test in all cases: NCI-60 one-dose screen, 48 h (100 = growth as untreated, 0 = no growth, -100 = all killed)
Details in all cases: 10 µM unless noted
HCT-15 colon = test system: HCT-15 colon
HT29 colon = test system: HT29 colon
SNB-75 CNS = test system: SNB-75 CNS
SNB-19 CNS = test system: SNB-19 CNS
U251 CNS = test system: U251 CNS
SK-MEL-5 melanoma = test system: SK-MEL-5 melanoma
UACC-62 melanoma = test system: UACC-62 melanoma
LOX IMVI melanoma = test system: LOX IMVI melanoma
SK-MEL-28 melanoma = test system: SK-MEL-28 melanoma
SK-MEL-2 melanoma = test system: SK-MEL-2 melanoma
EKVX NSCLC = test system: EKVX NSCLC
SN12C renal = test system: SN12C renal
UO-31 renal = test system: UO-31 renal
TK-10 renal = test system: TK-10 renal
ACHN renal = test system: ACHN renal
CAKI-1 renal = test system: CAKI-1 renal
A498 renal = test system: A498 renal
CCRF-CEM leukemia = test system: CCRF-CEM leukemia
MOLT-4 leukemia = test system: MOLT-4 leukemia
PC-3 prostate = test system: PC-3 prostate

Measured: growth

CCc1ccc(SC2c3ccc(N(CC)CC)cc3Oc3nc(N)c(C#N)c(N)c32)cc1 (stereo unspecified)
inactive: SNB-75 CNS 12.7%
active: HCT-15 colon -88% | HT29 colon -54.6% | SNB-19 CNS -95.1% | U251 CNS -71.3% | SK-MEL-5 melanoma -97% | UACC-62 melanoma -32.7% | LOX IMVI melanoma -86.6% | SK-MEL-28 melanoma -18.7% | SK-MEL-2 melanoma -48.2% | EKVX NSCLC -54.8% | SN12C renal -32.9% | UO-31 renal -98.8% | TK-10 renal -18% | ACHN renal -53.7% | CAKI-1 renal -46.7% | A498 renal -8.49% | CCRF-CEM leukemia -23.7% | MOLT-4 leukemia -8.26%

O=C1CCCC2=C1C(c1c[nH]c3ccc(Br)cc13)Cc1cc(Br)ccc1N2 (stereo unspecified)
active: CCRF-CEM leukemia 6.67%
inactive: HCT-15 colon 26.5% | HT29 colon 12.2% | SNB-75 CNS 39.8% | SNB-19 CNS 32.6% | U251 CNS 31.6% | SK-MEL-5 melanoma 43% | UACC-62 melanoma 10.4% | LOX IMVI melanoma 14.1% | SK-MEL-28 melanoma 54.3% | SK-MEL-2 melanoma 25.3% | EKVX NSCLC 41.9% | SN12C renal 34.5% | UO-31 renal 36.3% | TK-10 renal 94.8% | ACHN renal 36.2% | CAKI-1 renal 24.7% | MOLT-4 leukemia 21.5%

Cn1ccnc1C(=O)/C=C/c1ccc(CNC(=O)c2ccc(F)cc2)cc1
inactive: HT29 colon 10.2% | SNB-75 CNS 60.6% | SNB-19 CNS 15.6% | PC-3 prostate 23.5% | SK-MEL-5 melanoma 72.8% | UACC-62 melanoma 43.2% | SK-MEL-28 melanoma 80.5% | SK-MEL-2 melanoma 105% | EKVX NSCLC 53.5% | SN12C renal 20% | UO-31 renal 34.9% | TK-10 renal 75% | ACHN renal 43.4% | CAKI-1 renal 48% | A498 renal 63.7% | CCRF-CEM leukemia 12.8%
active: HCT-15 colon 8.09% | LOX IMVI melanoma -1.32% | MOLT-4 leukemia 9.84%

COc1ccc(C(=O)CSc2nc3c(c(Nc4ccc(S(N)(=O)=O)cc4)n2)CCCC3)cc1
inactive: HCT-15 colon 88.4% | HT29 colon 96.4% | SNB-75 CNS 119% | SNB-19 CNS 94.1% | U251 CNS 89.9% | SK-MEL-5 melanoma 96.6% | UACC-62 melanoma 93.5% | LOX IMVI melanoma 83% | SK-MEL-28 melanoma 110% | SK-MEL-2 melanoma 104% | EKVX NSCLC 96.7% | SN12C renal 89.9% | UO-31 renal 81.1% | TK-10 renal 120% | ACHN renal 89.9% | CAKI-1 renal 70.9% | A498 renal 86.5% | CCRF-CEM leukemia 83.1% | MOLT-4 leukemia 75.7%

C/C(=N\O)[C@H]1C[C@]23CC[C@]4(C)[C@H](CC[C@@H]5[C@@]6(C)CC/C(=N/O)C(C)(C)[C@@H]6CC[C@]54C)[C@H]2[C@H](C)C1(C)OC3
inactive: HCT-15 colon 105% | HT29 colon 113% | SNB-75 CNS 72% | SNB-19 CNS 97.7% | PC-3 prostate 94.8% | SK-MEL-5 melanoma 100% | UACC-62 melanoma 89.7% | LOX IMVI melanoma 98.2% | SK-MEL-28 melanoma 110% | SK-MEL-2 melanoma 110% | EKVX NSCLC 70.9% | SN12C renal 91.5% | UO-31 renal 67% | TK-10 renal 73.7% | ACHN renal 104% | CAKI-1 renal 65.2% | A498 renal 72% | CCRF-CEM leukemia 101% | MOLT-4 leukemia 98.7%

Cc1ccc(-c2nnc(SCc3ccc(O)c4ncccc34)o2)cc1
active: SNB-75 CNS 0.0889% | U251 CNS 7.11% | SK-MEL-5 melanoma 2.42% | UACC-62 melanoma 2.61% | LOX IMVI melanoma 4.71% | UO-31 renal -12.8%
inactive: HCT-15 colon 10.8% | HT29 colon 79% | SNB-19 CNS 11.1% | SK-MEL-28 melanoma 22.8% | SK-MEL-2 melanoma 34.8% | EKVX NSCLC 22.1% | SN12C renal 34.5% | TK-10 renal 24.3% | ACHN renal 10.3% | CAKI-1 renal 24.8% | A498 renal 36.5% | CCRF-CEM leukemia 12.3% | MOLT-4 leukemia 10.8%

COc1cccc(O)c1/C=C(/C)c1ccc2c(OC)cccc2[o+]1
inactive: HCT-15 colon 95.1% | HT29 colon 118% | SNB-75 CNS 97.1% | SNB-19 CNS 103% | PC-3 prostate 97.5% | SK-MEL-5 melanoma 105% | UACC-62 melanoma 93.7% | LOX IMVI melanoma 83.9% | SK-MEL-28 melanoma 101% | SK-MEL-2 melanoma 107% | EKVX NSCLC 96.5% | SN12C renal 99.5% | UO-31 renal 79.7% | TK-10 renal 140% | ACHN renal 98.9% | CAKI-1 renal 90.3% | A498 renal 95.7% | CCRF-CEM leukemia 106% | MOLT-4 leukemia 107%

O=C(Nc1nonc1-c1ccccc1)c1ccc(C(F)(F)F)cc1
active: LOX IMVI melanoma -46.7%
inactive: HCT-15 colon 80.6% | HT29 colon 103% | SNB-75 CNS 104% | SNB-19 CNS 62% | U251 CNS 70.1% | SK-MEL-5 melanoma 65.6% | UACC-62 melanoma 56% | SK-MEL-28 melanoma 77.5% | SK-MEL-2 melanoma 65.3% | EKVX NSCLC 84.6% | SN12C renal 71.7% | UO-31 renal 91.4% | TK-10 renal 146% | ACHN renal 82.1% | CAKI-1 renal 85.5% | A498 renal 95.6% | CCRF-CEM leukemia 50.8% | MOLT-4 leukemia 69.1%
